Bioassay records deposited in PubChem BioAssay by Sanford-Burnham Center for Chemical Genomics.
The list is not random: actives were taken first. Their share in the collection is about 6.3%.
MPTP block – inhibitors of mitochondrial permeability transition pore; inhibition, % at 10 µM; 1.4% of 360,000 active; isolated mouse mitochondria, Ca2+ swelling absorbance, 30 min;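 active = inhibition of 50% or more, scaled per plate between neutral and stimulator controls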;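 note: 0% = DMSO wells given calcium and 100% = 1 mM EGTA wells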
Mdm2-MdmX inh – inhibitors of human Mdm2/MdmX interaction; 3% of 330,000 active; SaOS-2 split-luciferase Mdm2/MdmX complementation, luminescence; inhibition, % at 8 µM; O15151+Q00987;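 active = inhibition of at least 50% at 8 µM in the primary screen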
Target sequence (O15151 whole entry, looked up): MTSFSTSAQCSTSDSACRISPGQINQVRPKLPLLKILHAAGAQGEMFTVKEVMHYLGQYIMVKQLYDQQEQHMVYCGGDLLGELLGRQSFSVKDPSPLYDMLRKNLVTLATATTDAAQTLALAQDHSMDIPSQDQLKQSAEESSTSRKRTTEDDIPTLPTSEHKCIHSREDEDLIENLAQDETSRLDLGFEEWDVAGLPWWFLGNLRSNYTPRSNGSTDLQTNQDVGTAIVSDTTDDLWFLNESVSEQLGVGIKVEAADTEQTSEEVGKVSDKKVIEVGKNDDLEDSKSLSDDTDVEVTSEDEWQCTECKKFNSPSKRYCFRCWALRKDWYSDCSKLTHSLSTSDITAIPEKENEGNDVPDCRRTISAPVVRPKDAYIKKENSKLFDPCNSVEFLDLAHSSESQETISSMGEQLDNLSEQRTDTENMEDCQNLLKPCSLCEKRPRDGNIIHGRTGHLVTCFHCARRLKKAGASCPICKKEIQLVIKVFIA
Target sequence (Q00987 whole entry, looked up): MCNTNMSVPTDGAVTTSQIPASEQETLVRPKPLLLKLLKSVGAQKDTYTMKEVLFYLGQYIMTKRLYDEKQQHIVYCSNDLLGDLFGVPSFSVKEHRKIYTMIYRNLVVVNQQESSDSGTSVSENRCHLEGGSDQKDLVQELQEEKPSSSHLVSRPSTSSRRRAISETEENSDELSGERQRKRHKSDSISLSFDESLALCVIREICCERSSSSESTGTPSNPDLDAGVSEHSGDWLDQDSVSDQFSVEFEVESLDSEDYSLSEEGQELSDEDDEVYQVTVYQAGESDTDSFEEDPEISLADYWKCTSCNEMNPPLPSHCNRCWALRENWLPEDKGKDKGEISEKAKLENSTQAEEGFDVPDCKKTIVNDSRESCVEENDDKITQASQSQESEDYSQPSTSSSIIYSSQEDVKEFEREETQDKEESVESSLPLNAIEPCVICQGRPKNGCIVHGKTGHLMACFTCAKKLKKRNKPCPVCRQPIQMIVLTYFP
tim23-1 inh – tim23-1 yeast growth inhibition. S. cerevisiae tim23-1 growth, BacTiter-Glo luminescence, 24 h. AID 463212. inhibition, % at 20 µM. 1.3% of 330,000 active;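 active = growth inhibition of the mutant yeast at or above 50%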;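 note: temperature-sensitive mutant grown at 25 °C; plate controls were DMSO-treated mutant yeast for no effect and medium wells lacking yeast for full effect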
TIM10 inh – TIM10 yeast growth inhibition; S. cerevisiae TIM10 strain growth, BacTiter-Glo luminescence, 24 h; inhibition, % at 10 µM; 1.4% of 330,000 active;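 active = inhibition of 40% or more at the single tested concentration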;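 note: wild-type TIM10 isogenic control strain grown at permissive 25 °C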
tim10-1 inh – growth inhibitors of tim10-1 mutant yeast; S. cerevisiae tim10-1 ts strain growth, BacTiter-Glo, 24 h; inhibition, % at 20 µM; 2.2% of 330,000 active; AID 463190;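 active = inhibition of at least 40%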;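 note: mutant grown at 25 °C; 0% = DMSO wells with yeast and 100% = wells holding no yeast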
tim10-1 conf – confirmation of tim10-1 mutant yeast growth inhibitors; shares compounds with tim10-1 inh; S. cerevisiae tim10-1 ts strain growth, BacTiter-Glo, 24 h; inhibition, % at 20 µM; 56% of 7,400 active; AID 463213;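 active = inhibition of yeast growth at or above a set limit in either of two repeat tests at 20 µM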;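 note: tim10-1 mutant grown at permissive 25 °C to find synthetic lethal compounds; 0% = DMSO yeast wells and 100% = medium wells without yeast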
Active calls of the source: *; x = no result given.

SMILES	MPTP block	Mdm2-MdmX inh	tim23-1 inh	TIM10 inh	tim10-1 inh	tim10-1 conf
COc1ncccc1C(=O)NC1CCCc2c1cnn2-c1ccc(C)c(C)c1 (stereo unspecified)	0.1	45.3	34.1	28.5	51.8*	14.8
CC1(C(=O)NS(=O)(=O)c2cccc(OC(F)F)c2)CCN1C(=O)Cc1ccsc1 (stereo unspecified)	0.4	x	x	x	x	x
Cc1ccccc1SCC(=O)Nc1cc(C(F)(F)F)ccc1N1CCOCC1	-0.3	26.9	34.6	22.6	44.1*	34.4*
O=C(Cn1ncc(Cl)c(Cl)c1=O)NCC1CCCCC1	1.3	x	x	x	x	x
C/C(=N\NC(=S)NCCc1ccccc1)c1cccc(Br)c1	1.6	1.5	10.3	37.1	17.1	x
Cc1ccc(C(C)C)c(OCCCN2C(=O)NC(C)(C)C2=O)c1	0.8	13.1	18.1	6.9	42.7*	22.1
CSc1ccccc1NC(=O)C1CC(c2c(F)cccc2Cl)=NO1 (stereo unspecified)	0.1	5.0	46.9	32.9	46.5*	55.7*
Cc1nc2c(Br)c(C)nn2c2c1CCC2	2.1	11.7	6.4	1.8	47.6*	30.1
CCOc1ccccc1NC(=O)CCS(=O)(=O)c1ccc(Br)cc1	2.3	17.8	35.8	2.6	41.3*	38.9*
Cc1ccc2oc(NC3=NC4(CCCC4)C4=C(CCCC4=O)N3)nc2c1	-0.8	x	x	x	x	x
CCOC(=O)N1CCN(C2=C(NS(=O)(=O)c3ccc(C)cc3)C(=O)c3ccccc3C2=O)CC1	1.4	12.7	39.0	4.9	48.8*	16.9
NC(=O)c1ccc(NC(=O)C2CC2)cc1	-0.3	7.9	-1.2	-3.5	3.6	x
Cc1ccc(/C=N/NC(=O)CSCc2ccc(Cl)cc2)cc1	1.9	10.4	42.2	38.8	40.5*	24.9
CCOc1ccc(OCC)c(NC(=O)CN2CCN(c3cccc(C)c3)CC2)c1	1.0	18.2	24.8	23.6	46.4*	29.3
CC(C)CNc1ncnc2c1ncn2[C@H]1CN(Cc2ccc3c(c2)OCO3)C[C@@H](CO)O1	0.8	x	x	x	x	x
CCn1c2ccccc2c2cc(NC(=O)CN3CCCC3)ccc21	24.5	-8.0	14.5	-8.7	5.1	x
CCCCn1c(/N=C/c2c[nH]c3ccccc23)nc2ccccc21	13.0	14.4	33.0	1.5	40.7*	21.6
CCCC[C@@H]1CNC(=S)N1CCC12CC3CC(CC(C3)C1)C2	-2.4	2.2	36.2	9.7	41.5*	15.5
Cc1cccc(C)c1N1C(=O)c2ccccc2NC(=O)C1C(=O)NCCOc1ccccc1 (stereo unspecified)	7.1	x	x	x	x	x
Cc1ccc(NC2CCCCC2NS(=O)(=O)c2ccccc2)c(C)c1 (stereo unspecified)	7.3	-0.1	44.0	20.3	43.9*	20.8
O=C(CNC(=S)N(Cc1ccccc1)Cc1ccccc1F)NCCc1ccccc1	-1.2	21.6	17.4	11.2	41.5*	24.4
Cc1cccc(CN(Nc2ccccc2)c2ccccc2)n1	0.1	x	x	x	x	x
CC(=O)NC(c1ccc(F)c(F)c1)c1nc(-c2cccc(C(=O)O)c2)cs1 (stereo unspecified)	-0.3	x	x	x	x	x
Fc1ccc(/C=N/Nc2nccnc2Cl)cc1	-0.7	-38.1	6.8	8.2	15.4	x
Cc1cc2nc(Sc3c([N+](=O)[O-])nc(C)n3Cc3ccccc3)[nH]c2cc1C	-0.1	30.0	37.4	25.3	43.3*	38.9*
SMILES	MPTP block	Mdm2-MdmX inh	tim23-1 inh	TIM10 inh	tim10-1 inh	tim10-1 conf
O=C(COc1ccccc1[N+](=O)[O-])Nc1cccnc1	2.2	-9.8	11.4	4.5	12.6	x
O=S(=O)(c1ccc(Br)s1)N1CCN(c2ncccn2)CC1	-0.3	17.3	7.6	-12.4	4.7	x
COc1ccc(CC(=O)OCC(=O)Nc2ncc(Cl)c(C)c2Cl)cc1	-0.5	-0.9	40.0	8.1	43.1*	30.4*
Cc1ccc(NC(=O)c2ccccc2OCC(=O)c2ccccc2)cc1	7.2	16.1	13.5	30.1	30.1	x
O=C(NCc1ccc(Cl)nc1)c1csc([C@@H]2C[C@H](O)[C@@H](CO)O2)n1	0.1	x	x	x	x	x
COC(=O)c1sc2nc(C)c([N+](=O)[O-])c(C)c2c1N	-0.5	-21.4	35.3	19.9	49.5*	24.9
Cc1[nH]n(-c2ccccc2)c(=O)c1C(c1ccc(C(=O)O)cc1)c1c(C)[nH]n(-c2ccccc2)c1=O	-11.3	-3.2	23.8	13.8	7.6	x
COc1ccc(CNC(=S)Nc2cccc(OC)c2)cc1	-0.3	13.2	29.9	5.2	19.0	x
COc1ccc(-n2ncc(S(=O)(=O)c3ccccc3)c2-c2ccc(Cl)cc2)cc1	5.7	23.6	32.4	3.3	41.0*	24.9
C/C(=N\NC(=S)Nc1cccc(C)c1)c1cc2ccccc2o1	3.3	5.7	35.3	37.4	47.4*	39.3*
CCC(C)c1ccc(NC(=O)CC(C)=O)cc1 (stereo unspecified)	2.3	6.2	18.7	6.5	42.0*	24.1
C=CCc1cccc(CNc2ccc(Br)cc2)c1O	6.6	-1.9	37.1	35.1	42.9*	63.5*
COc1ccc(-c2nnc(SCC(=O)N3CCc4ccccc4C3)o2)cc1	-2.4	26.3	43.3	35.8	43.3*	27.4
CC1=CC(C)(C)N2C(=O)C3(C(C#N)=C(N)OC4=C3C(=O)CCC4)c3c(C)c(C)cc1c32 (stereo unspecified)	-1.4	27.5	2.1	2.9	4.8	x
CCN(CC)CCNCC1C(=O)O[C@@H]2C[C@@]3(C)CCC[C@H](C)C3=C[C@H]12 (stereo partly specified)	-0.1	38.2	43.6	23.5	51.4*	37.0*
COc1cc(/C=C(\C#N)c2nc3ccc(C)cc3[nH]2)c([N+](=O)[O-])cc1OC	0.0	-3.5	2.9	22.1	16.1	x
COc1ccc(NC(=O)c2cccc3c2C(=O)N(C2CCCCC2)C3)cc1	-0.1	14.6	26.3	24.2	21.0	x
O=C(C1=C(c2ccccc2)C(=O)c2ccccc2C1=O)c1ccccc1	4.7	x	x	x	x	x
Nc1ccccc1C(=O)/C=C/c1ccc2c(c1)OCO2	-0.2	-59.2	45.8	31.8	43.9*	39.1*
Cc1ccc(-c2nn(-c3ccccc3)cc2C(=O)N2CCOCC2)cc1	-1.0	-11.9	35.7	32.0	40.2*	23.9
Cc1ccc(S(=O)(=O)N2C3CCCCC3O[C@H]2CC(=O)c2cccs2)cc1 (stereo partly specified)	0.1	x	x	x	x	x
CC1(C(=O)NS(=O)(=O)c2ccccc2Cl)CCN1C(=O)c1ccccc1 (stereo unspecified)	0.0	x	x	x	x	x
CC(=O)Nc1cc(C)nn1-c1nc(C)cc(C)n1	-2.2	-43.5	1.8	-15.0	8.7	x
O=C(CSc1nnnn1-c1ccccc1)Nc1ncc(Cc2cc(Cl)ccc2Cl)s1	4.3	37.6	-28.8	-4.9	-7.6	x
CCc1cccc(C)c1NC(=O)c1cc(-c2ccncc2)nc2ccccc12	0.4	12.3	26.7	15.8	41.9*	22.6
COC(=O)c1ccc(Nc2cc(C)nc(-c3ccccc3O)n2)cc1	-12.2	5.3	3.9	1.9	18.5	x
Cc1c(/C=C/C(=O)c2ccc(O)cc2)cnn1C	0.3	-48.7	1.1	16.2	18.4	x
COc1ccc(C2=Nc3ccccc3NC(=O)C2N(C(=O)c2ccnc3ccccc23)c2ccccc2)cc1 (stereo unspecified)	-0.5	x	x	x	x	x
